About 500 (1.3%) of roughly 39,000 compounds were called active. This excerpt belongs to a sample that is enriched for actives.
system: S. aureus RN4220; experiment: growth inhibition call (relative growth <= 0.2); details: 50 µM

Growth inhibition call, inactive:
COC(=O)c1cc(=O)nc2n1[C@H]1O[C@H](CO)[C@H](O)[C@H]1O2
CCCCCCCCC=CCCCCCCCC(=O)[O-].[NH3+]CCO
COc1cc(N2CCC(N(C)C)CC2)ccc1Nc1ncc(Cl)c(Nc2ccccc2P(C)(C)=O)n1
COc1ccc(S(=O)(=O)N(C)C[C@H]2Oc3c(NS(=O)(=O)c4c(C)noc4C)cccc3C(=O)N([C@@H](C)CO)C[C@@H]2C)cc1
C[C@@H]1CN([C@H](C)CO)C(=O)c2cc(NS(=O)(=O)c3ccccc3)ccc2O[C@@H](C)CCCCO[C@H]1CN(C)C(=O)NC1CCCCC1
Cn1c(=O)c(F)c(Nc2ccc(I)cc2F)c2c(=O)n(C[C@@H](O)CO)cnc21
Cc1ccc(S(=O)(=O)Nc2ccc3c(c2)C(=O)N([C@H](C)CO)C[C@@H](C)[C@@H](CN(C)C(=O)CCC(F)(F)F)OCCCC[C@H](C)O3)cc1
C[C@@H]1CN([C@H](C)CO)C(=O)c2cc(NC(=O)Nc3ccccc3)ccc2O[C@@H](C)CCCCO[C@@H]1CN(C)Cc1ccccc1
C[C@@H]1CCCCO[C@@H](CN(C)C(=O)Nc2ccccc2)[C@@H](C)CN([C@H](C)CO)C(=O)c2cc(NC(=O)CCC(F)(F)F)ccc2O1
CS(=O)(=O)N1[C@@H]2c3ccc(-c4cccc(F)c4)c(=O)n3C[C@H]1[C@H](CO)[C@H]2C(=O)N1CCOCC1
C=CC[C@@H](CC(=O)NCCO)C(=O)NCCOC(=O)[C@H](CC=C)NC(=O)OCC1c2ccccc2-c2ccccc21
C[C@@H]1CCCCO[C@@H](CN(C)C(=O)Nc2ccc(C(F)(F)F)cc2)[C@H](C)CN([C@H](C)CO)C(=O)c2cc(NS(=O)(=O)c3cn(C)cn3)ccc2O1
COc1ccc(S(=O)(=O)N(C)C[C@@H]2Oc3ccc(NS(C)(=O)=O)cc3C(=O)N([C@H](C)CO)C[C@@H]2C)cc1
Cc1noc(C)c1NC(=O)N(C)C[C@@H]1OCCCC[C@H](C)Oc2ccc(NC(=O)Nc3ccccc3)cc2C(=O)N([C@@H](C)CO)C[C@@H]1C
C[C@H](CO)N1C[C@H](C)[C@H](CN(C)C(=O)Nc2ccc(C(F)(F)F)cc2)Oc2c(NS(C)(=O)=O)cccc2C1=O
C[C@@H]1CCCCO[C@@H](CN(C)C(=O)Nc2ccc(C(F)(F)F)cc2)[C@H](C)CN([C@@H](C)CO)C(=O)c2cc(NC(=O)c3ccncc3)ccc2O1
O=C(NCCN1CCOCC1)C(=O)NC[C@H]1OCCN1S(=O)(=O)c1ccc(F)cc1
C[C@H]1CN([C@@H](C)CO)C(=O)CCCn2cc(nn2)CO[C@H]1CN(C)C(=O)Nc1ccc(C(F)(F)F)cc1
C[C@H](CO)N1C[C@H](C)[C@H](CN(C)C(=O)Nc2ccc3c(c2)OCO3)Oc2ncc(C#CC(C)(C)O)cc2C1=O
Cc1noc(C)c1NC(=O)Nc1cccc2c1O[C@H](CN(C)Cc1ccc(C(=O)Nc3ccccc3N)cc1)[C@H](C)CN([C@@H](C)CO)C2=O
COC(=O)/C=C/c1cn([C@H]2OC[C@@H](CO)[C@@H]2O)c(=O)[nH]c1=O
CO[C@H]1CN(C)C(=O)c2ccc(NS(C)(=O)=O)cc2OC[C@H](C)N(C(=O)c2ccc3c(c2)OCO3)C[C@@H]1C
CCCN(C)C[C@@H]1OCCCC[C@@H](C)Oc2ccc(NS(=O)(=O)c3cn(C)cn3)cc2C(=O)N([C@@H](C)CO)C[C@@H]1C
COc1ccc(NC(=O)N2CCCCN3[C@H](CN(C)C(C)=O)[C@H](c4ccc(C#Cc5ccccc5)cc4)[C@@H]3C2)cc1
CO[C@@]1(NC(=O)CSC[C@@H](N)C(=O)O)C(=O)N2C(C(=O)O)=C(CSc3nnnn3C)CS[C@@H]21
C[C@H](CO)N1C[C@H](C)[C@@H](CN(C)Cc2ccccc2)Oc2ccc(NC(=O)Cn3cnnn3)cc2CC1=O
C[C@H](CO)N1C[C@H](C)[C@@H](CN(C)S(=O)(=O)c2cn(C)cn2)OCCCC[C@H](C)Oc2ccc(NC(=O)Nc3ccc(C(F)(F)F)cc3)cc2C1=O
CCn1cnc2c(=O)[nH][nH]c(=O)c21
C[C@@H]1CN([C@H](C)CO)C(=O)c2cccc(NC(=O)Nc3cccc4ccccc34)c2O[C@@H]1CN(C)C(=O)Nc1ccc2c(c1)OCO2
C[C@@H]1CN([C@@H](C)CO)S(=O)(=O)c2ccc(C#Cc3ccc(F)cc3)cc2O[C@H]1CN(C)C(=O)CN(C)C
COc1ccc(NC(=O)Nc2ccc3c(c2)C(=O)N([C@H](C)CO)C[C@H](C)[C@H](CN(C)C(=O)C2CCCCC2)OCCCC[C@H](C)O3)cc1
CCCCCCCCCCCCC[N+](C)(C)Cc1ccccc1.O.[Cl-]
CCN(CC)C(=O)c1cccnc1
COc1ccc(NC(=O)N(C)C[C@@H]2OCCCC[C@H](C)Oc3ccc(NC(=O)C4CCCCC4)cc3C(=O)N([C@H](C)CO)C[C@H]2C)cc1
COc1cccc(S(=O)(=O)N(C)C[C@H]2OCc3cnnn3CCCC(=O)N([C@@H](C)CO)C[C@@H]2C)c1
COc1ccc(CCN2C(=O)[C@@]3(Cc4ccccc42)c2ccccc2C(=O)N(C2CCCCC2)[C@H]3c2ccc(CO)cc2)cc1
C[C@@H]1CN([C@H](C)CO)C(=O)Cc2cc(NS(C)(=O)=O)ccc2O[C@H]1CN(C)S(=O)(=O)c1cn(C)cn1
Cc1ccc(C(=O)O)c(=O)n1C
COC(=O)OCOc1c2n(ccc1=O)N([C@@H]1c3ccccc3SCc3c1ccc(F)c3F)[C@@H]1COCCN1C2=O
C[C@@H]1CN([C@@H](C)CO)S(=O)(=O)c2ccc(-c3cccc(C#N)c3)cc2O[C@H]1CN(C)C(=O)c1cccnc1
CN(C)CC#Cc1cncc(C(=O)NN)c1
Cc1ccc(S(=O)(=O)N(C)C[C@H]2Oc3ccc(NS(=O)(=O)c4ccccc4)cc3C(=O)N([C@@H](C)CO)C[C@@H]2C)cc1
C[C@H]1CCCCO[C@H](CN(C)CC2CCCCC2)[C@@H](C)CN([C@@H](C)CO)C(=O)c2cc(NC(=O)C3CCCCC3)ccc2O1
C#CCOc1ccc(-c2c(C(=O)NC3CCCCC3)oc(OC)c2S(=O)(=O)c2ccc(Cl)cc2)cc1
COCCOC(=O)N1C(=O)[C@@]2(c3cc(C#CCC(C(=O)OC)C(=O)OC)ccc31)[C@H](C(=O)N1CCCCCCC1)[C@H]1C(=O)O[C@H](c3ccccc3)[C@H](c3ccccc3)N1[C@@H]2c1ccc(OCCO)cc1
COC(=O)[C@@]12O[C@@H]1[C@H](O[C@@H]1O[C@H](CO)[C@@H](O)[C@H](O)[C@H]1O)C[C@H]1[C@]3(C)C[C@@H](c4ccoc4)OC(=O)[C@H]3CC[C@]12C
O=C(C[C@H]1CC[C@H]2[C@@H](COC[C@@H](O)CN2C(=O)c2ccncc2)O1)NC1CCC1
O=C(CCCCCCC(=O)Nc1ccccc1O)N/N=C/[C@H](O)[C@@H](O)[C@@H](O)[C@H](O)C(=O)O
C[C@H](CO)N1C[C@H](C)[C@H](CN(C)Cc2ccc(C(=O)Nc3ccccc3N)cc2)Oc2ccc(NC(=O)Nc3ccc(C(F)(F)F)cc3)cc2CC1=O
C=C(NC(=O)C(=C)NC(=O)c1csc(C2=N[C@H]3c4csc(n4)[C@H]4NC(=O)c5csc(n5)[C@H](C(C)(O)[C@@H](C)O)NC(=O)[C@H]5CSC(=N5)C(=CC)NC(=O)[C@H]([C@@H](C)O)NC(=O)c5csc(n5)[C@]3(CC2)NC(=O)[C@H](C)NC(=O)C(=C)NC(=O)[C@H](C)NC(=O)[C@H]([C@H](C)CC)N[C@@H]2C=Cc3c([C@H](C)O)cc(nc3[C@H]2O)C(=O)O[C@@H]4C)n1)C(N)=O (stereo not given in full)
C[C@H]1CN([C@@H](C)CO)C(=O)c2cccc(NS(=O)(=O)c3cn(C)cn3)c2O[C@H]1CN(C)S(=O)(=O)c1cn(C)cn1
O=C(C[C@H]1CC[C@H]2[C@@H](COC[C@H](O)CN2C(=O)Nc2cccc(F)c2)O1)NCCCN1CCOCC1
O=C(O)CC[C@H]1CCCCN1
C[C@H]1CN([C@@H](C)CO)C(=O)c2cccc(NS(C)(=O)=O)c2O[C@H]1CN(C)C(=O)Nc1ccc(C(F)(F)F)cc1
CO[C@@H]1CN(C)C(=O)c2ccc(NC(=O)C3CCCC3)cc2OC[C@@H](C)N(C(=O)Nc2ccc(C(F)(F)F)cc2)C[C@H]1C
Cc1ccc(NC(=O)c2ccc(CN3CC[C@H](N(C)C)C3)c(C(F)(F)F)c2)cc1Nc1nccc(-c2cncnc2)n1

Growth inhibition call, active:
CC(C)(C)c1ccc(OC[C@@H](O)CN)cc1
C[C@H](CO)N1C[C@H](C)[C@@H](CN(C)C(=O)Nc2cccc3ccccc23)Oc2c(NC(=O)Nc3ccc(C(F)(F)F)cc3)cccc2C1=O
S=c1[nH]cc(-c2ccccc2)[nH]1
CCCCCC(=O)Cc1cc(O)cc(O)c1C(=O)Oc1cc(CC(=O)CCCCC)c(C(=O)O)c(OC)c1
O=C(CCc1cn(CC(=O)N2CCC3(CC2)C(=O)NCN3c2ccccc2)nn1)NO
CCC(=C/[C@H](C)C/C=C/C(C)=C/[C@@H](C)C(=O)[C@@H](C)[C@H](O)[C@@H](C)C/C(C)=C/C(=O)O)/C=C/[C@@H]1OC(=O)C=C[C@@H]1C
CN1CCN(c2c(F)cc3c(=O)c(C(=O)O)cn4c3c2OCN4C)CC1
COc1cc([C@@H]2c3cc4c(cc3[C@@H](O[C@@H]3O[C@@H]5CO[C@@H](C)O[C@H]5[C@H](O)[C@H]3O)[C@H]3COC(=O)[C@H]23)OCO4)cc(OC)c1O
CCCCCCCCCCCCC[N+](C)(C)Cc1ccccc1
CC(=O)NCC1CN(c2ccc(N3CCOCC3)c(F)c2)C(=O)O1 (stereo not given)
Cc1cc(CN)cc(C)c1NC(=O)c1ccc(-c2cc(Cl)ccc2Cl)o1
CO[C@@H](CN(C)S(=O)(=O)c1cn(C)cn1)[C@H](C)CN(C(=O)Nc1ccc(C(F)(F)F)cc1)[C@@H](C)CO
C[C@H](CO)N1C[C@H](C)[C@H](CN(C)C(=O)Nc2cccc(C(F)(F)F)c2)OCc2cnnn2CCCC1=O
NC(=O)N/N=C/c1ccc([N+](=O)[O-])o1

Reference: the antibiotic and cytotoxicity screens of Wong et al. (2023)
